Screens from PubChem.
Only some compounds are listed: those with a hit (about 1.8% of all), similar ones and a draw of the others.
Mac1 fbg enh = increases human CD11b/CD18 adhesion to fibrinogen. P05107+P11215. K562 CD11b/CD18 adhesion to fibrinogen, ATPlite luminescence. activation, % at 10 µM. actives 0.07% (n = 93,000). AID 1499;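 active means 10 µM primary screen giving 50% or more activity, confirmed by 40% or more on retest at that dose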
PTK2B oligo ant = blocks oligomerization of human Pyk2 in cells; Q14289; Q293 cells, Pyk2 FERM NanoBiT luminescence; active compounds read low; z-score (the deposit names both 25 µM and 10 µM); actives 0.83% (n = 99,000); AID 1347419;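 active means Z-score of -3 or lower, scaled per plate to the spread of control and sample wells; inactive means z-score above -3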;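 further: negative z-score means lost luminescence so less FERM oligomerization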
Target sequence (Q14289 whole entry, looked up): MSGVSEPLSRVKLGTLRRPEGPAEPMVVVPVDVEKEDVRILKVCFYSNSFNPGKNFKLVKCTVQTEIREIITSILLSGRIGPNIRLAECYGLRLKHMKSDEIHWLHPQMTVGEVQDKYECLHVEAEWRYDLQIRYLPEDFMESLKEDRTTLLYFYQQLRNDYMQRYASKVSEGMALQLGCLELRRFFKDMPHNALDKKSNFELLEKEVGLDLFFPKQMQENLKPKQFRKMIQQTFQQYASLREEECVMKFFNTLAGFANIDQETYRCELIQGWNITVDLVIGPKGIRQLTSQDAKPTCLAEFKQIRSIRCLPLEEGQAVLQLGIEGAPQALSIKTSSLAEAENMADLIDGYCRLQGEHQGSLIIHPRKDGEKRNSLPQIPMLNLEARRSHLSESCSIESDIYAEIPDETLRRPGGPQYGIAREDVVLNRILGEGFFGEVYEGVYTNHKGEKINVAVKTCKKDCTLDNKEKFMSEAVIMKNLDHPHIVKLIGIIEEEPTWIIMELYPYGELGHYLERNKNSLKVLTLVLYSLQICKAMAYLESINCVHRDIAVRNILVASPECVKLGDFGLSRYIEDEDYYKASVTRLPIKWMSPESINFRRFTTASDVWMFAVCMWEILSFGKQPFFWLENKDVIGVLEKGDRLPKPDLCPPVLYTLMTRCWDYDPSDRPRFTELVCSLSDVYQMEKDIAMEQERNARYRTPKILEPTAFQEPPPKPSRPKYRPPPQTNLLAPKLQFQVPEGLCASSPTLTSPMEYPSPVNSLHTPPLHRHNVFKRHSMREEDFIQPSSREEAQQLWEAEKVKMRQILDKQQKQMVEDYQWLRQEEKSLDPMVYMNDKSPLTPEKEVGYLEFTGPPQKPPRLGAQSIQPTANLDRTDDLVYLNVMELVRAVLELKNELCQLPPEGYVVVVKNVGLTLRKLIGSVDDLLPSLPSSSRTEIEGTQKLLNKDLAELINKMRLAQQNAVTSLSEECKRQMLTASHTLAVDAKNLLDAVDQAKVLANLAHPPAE
FAK inh = FAK (human) kinase inhibition; biochemical FAK kinase activity assay; inhibition, %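 (tested at 7 µM)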; actives 0.84% (n = 97,000); in the data active means inhibition above about 19%
CD11b adhes inh = CD11b/CD18-fibrinogen binding inhibition | inhibition, % at 10 µM | P05107+P11215 | actives 0.54% (n = 93,000) | AID 1497 | K562 CD11b/CD18 adhesion to fibrinogen, ATPlite luminescence; Mn2+ added to activate the integrin;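 active means primary inhibition of 50% or more at 10 µM, then 40% or more on retest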
Each line names hits and unclear results; the compound was inactive in the other large screens.

Cc1ccc(-c2cc(C(F)F)nc(NCc3cccnc3)n2)cc1	PTK2B oligo ant -3.6 (no result: Mac1 fbg enh, CD11b adhes inh)
O=C(COC(=O)Cc1ccc(S(=O)(=O)N2CCOCC2)s1)NCc1ccc(Cl)cc1	none
O=C1NC(=S)N/C1=C\c1cccc([N+](=O)[O-])c1	none
Cn1c(N)c(C(=O)c2ccc(C#N)cc2)c(=O)n(C)c1=O	none (no result: PTK2B oligo ant, FAK inh)
Cc1c(NC(=O)Cn2nc(C(=O)O)c3ccccc3c2=O)c(=O)n(-c2ccccc2)n1C	PTK2B oligo ant -4
CC(C)OC(=O)CSc1nnc(-c2ccccc2)n1N	none
O=C1C(Nc2ccccc2)=C/C(=N/S(=O)(=O)c2cccs2)c2ccccc21	PTK2B oligo ant -3.75 (no result: Mac1 fbg enh, FAK inh, CD11b adhes inh)
O=C(CSCc1ccccc1)NNC(=S)Nc1cccc(Cl)c1Cl	none
CCOC(=O)c1cc2sccc2n1CC(=O)OC(C)C	none
Cc1cc(C)cc(CSCC(=O)N/N=C/c2ccc(OCC(=O)NCc3ccco3)cc2)c1	PTK2B oligo ant -3.1 (no result: Mac1 fbg enh, CD11b adhes inh)
CCOC(=O)c1c(NC(C)=O)sc2c1CCCNC2=O	none
COc1ccc(F)cc1S(=O)(=O)NC1CCCC1	none
CCN(CC)c1ncnc2c1ncn2Cc1c(Cl)cccc1Cl	PTK2B oligo ant -3.06 (no result: Mac1 fbg enh, CD11b adhes inh)
CCCCn1c(CNC(=O)C23CC4CC(CC(C4)C2)C3)nnc1SC(C)CC (stereo not drawn)	none (no result: PTK2B oligo ant, FAK inh)
O=[N+]([O-])c1cccc(C=Nc2cc3c(cc2Br)OCCO3)c1	none (no result: PTK2B oligo ant, FAK inh)
O=c1c2ccccc2nc(N/N=C/c2c(O)ccc3ccccc23)n1O	CD11b adhes inh 58
CC(C)(C)C(=O)[C@@H]1[C@@H]2C(=O)N(Cc3ccccc3)C(=O)[C@@H]2[C@H]2c3ccccc3C=CN12	none (no result: PTK2B oligo ant)
COC(=O)c1ccccc1NC1=C/C(=N\S(=O)(=O)c2cccs2)c2ccccc2C1=O	PTK2B oligo ant -4.96
COc1cc(C2CC(=O)c3cnc(NC(=O)COc4ccccc4)nc3C2)cc(OC)c1OC (stereo not drawn)	PTK2B oligo ant -3.1
O=C(CSCc1cccc(Cl)c1)N/N=C/c1ccc(OCC(=O)N2CCCCC2)cc1	PTK2B oligo ant -3.4 (no result: Mac1 fbg enh, CD11b adhes inh)
COc1ccc(C/C(O)=C(\C#N)c2nc3ccccc3s2)cc1	CD11b adhes inh 104.1
CCN(CC)c1ncn(Cc2c(Cl)cccc2Cl)c2ncnc1-2	none (no result: Mac1 fbg enh, CD11b adhes inh)
C=CCn1c(SCC(=O)c2cccs2)nc2sc(CC)cc2c1=O	PTK2B oligo ant -3.23
O=C(c1ccc(Cn2cc(Br)cn2)o1)N1N=C(C(F)F)CC1(O)C(F)F (stereo not drawn)	none
COc1cc(NCCCC(C)N)c2ncccc2c1 (stereo not drawn)	FAK inh 25.6 (no result: Mac1 fbg enh, CD11b adhes inh)
O=C(Nc1ccc(Cl)cc1)N(C1=NCCC1)c1ccc(OC(F)F)cc1	none
CCS(=O)(=O)N1CCN(c2ccc(Cl)cc2[N+](=O)[O-])CC1	none (no result: PTK2B oligo ant, FAK inh)
N#C/C(=C\c1ccc(O)c(O)c1)S(=O)(=O)c1ccccc1	CD11b adhes inh 81.8
CCOc1ccc(C(=O)Nc2ccc(NC(=O)c3cccs3)cc2)cc1[N+](=O)[O-]	none (no result: PTK2B oligo ant, FAK inh)
COCCNC(=O)C(OC(=O)CC1Sc2ccccc2NC1=O)c1ccncc1 (stereo not drawn)	none
C=CCn1c(SCCCC)nc(O)cc1=O	none (no result: PTK2B oligo ant)
CC(/C=C(\NC(=O)c1ccccc1)C(=O)N=Nc1c(O)[nH]c2ccc(C)cc12)=C\c1ccccc1	none
CCCCCCOC(=O)c1ccc(OC(=O)c2cccnc2)cc1	none
CCn1c(SCC(=O)c2ccc3c(c2)Cc2ccccc2-3)nnc1-c1ccc(N)cc1	Mac1 fbg enh 92
COc1ccc(OCc2nn3c(-c4ccco4)nnc3s2)cc1	none
Clc1cccc(Cl)c1Cn1cnc2c(N3CCCCCC3)ncnc21	PTK2B oligo ant -3.41
CCOC(=O)C1CCCN(C(=S)Nc2cc(C)cc(C)c2)C1 (stereo not drawn)	none
CCCCCCCn1ccc(=N)cc1	CD11b adhes inh 83.4
Cc1ccc(SC/C(O)=C(\C#N)c2nc3ccccc3s2)cc1	CD11b adhes inh 101.1
O=S(CC1CC1(Cl)Cl)CC1CC1(Cl)Cl (stereo not drawn)	none (no result: PTK2B oligo ant, FAK inh)
Cc1ccc(C2NC(=O)Cc3ccccc32)cc1 (stereo not drawn)	none
CCCC1=C(C(=O)OCC)C(c2cc(Cl)cc(OC)c2OCC(=O)OCC)NC(=O)N1 (stereo not drawn)	PTK2B oligo ant -3.1
O=C(Nc1nc(-c2ccc(S(=O)(=O)N3CCCCCC3)cc2)cs1)c1cccs1	none
Cc1ccc(-c2nc(N)c3c(-c4ccc(C)cc4)nn(C(C)(C)C)c3n2)cc1	none
Cc1cc(C(=O)CSc2nnc(-c3ccco3)o2)c(C)n1-c1ccc2c(c1)OCCO2	CD11b adhes inh 86.9
COc1ccc(NC(=O)COC(=O)c2c3c(nc4ccccc24)CCCC3)cc1	PTK2B oligo ant -4.52 (no result: Mac1 fbg enh, CD11b adhes inh)
Cc1ccc(C)c(Nc2c([N+](=O)[O-])cc(C(=O)N3CC(=O)Nc4ccccc43)cc2[N+](=O)[O-])c1	PTK2B oligo ant -3
COc1ccc(NC(=O)COC(=O)c2c3c(nc4ccccc24)CCCC3)cc1Cl	PTK2B oligo ant -4.62
Fc1ccccc1Cc1nnc2n1N=C(c1ccc(Cl)cc1)CS2	none
COc1cccc(C(=O)Nc2nc(-c3ccc(S(=O)(=O)N4CCOCC4)cc3)cs2)c1	PTK2B oligo ant -3.3
O=S(=O)(Nc1ccc(N2CCCCC2)cc1)c1cccs1	none
CC(=O)n1cc(C(C[N+](=O)[O-])SCCN)c2ccccc21 (stereo not drawn)	none (no result: Mac1 fbg enh, CD11b adhes inh)
CCCn1c(CN2CCN(c3cccc(Cl)c3)CC2)nc2c1c(=O)n(C)c(=O)n2C	CD11b adhes inh 91.0 (no result: PTK2B oligo ant)
C=CCn1c(CNC(=O)CCC)nc2ccccc21	none (no result: Mac1 fbg enh, CD11b adhes inh)
Cc1ccc(-c2cccc(OC(=O)c3ccccc3F)c2)cc1	none (no result: Mac1 fbg enh, CD11b adhes inh)
CCc1c(C)nc(SCC(N)=O)c(C#N)c1C	none
Cc1cccc(Oc2coc3cc(OC(=O)c4cc5ccccc5oc4=O)ccc3c2=O)c1	Mac1 fbg enh 53
COc1ccc(C(c2nnnn2Cc2cccs2)N2CCN(c3ccc(F)cc3)CC2)cc1OC (stereo not drawn)	PTK2B oligo ant -3.3
O=c1[nH]c(=O)n(Cc2ccco2)c2c1C(C(F)(F)F)(C(F)(F)F)N=C(Cc1ccccc1)N2	PTK2B oligo ant -3.7 (no result: Mac1 fbg enh, CD11b adhes inh)
C=CCn1c(SCC(=O)Nc2ccc(-c3nc4ccc(C)cc4s3)cc2)nnc1-c1ccccc1	none (no result: PTK2B oligo ant, FAK inh)
C=C(C(=O)c1ccccc1)C(C)C(=C)C(=O)c1ccccc1	none (no result: PTK2B oligo ant, FAK inh)
Cc1cccc(CN2C(=O)CCSc3ccc(Cl)cc32)c1	none (no result: Mac1 fbg enh, CD11b adhes inh)
O=C(N/C(=C\c1cccnc1)C(=O)N1CCOCC1)c1cccc(Br)c1	none
COc1ccc(OC)c(NC(=O)COC(=O)c2c3c(nc4ccccc24)CCCC3)c1	PTK2B oligo ant -4.38
COC(=O)C1C(=O)C2=C(CC1C)NC(C)=C(C(=O)OCCOc1ccccc1)C2c1ccc(C)o1 (stereo not drawn)	PTK2B oligo ant -3.87 (no result: Mac1 fbg enh, CD11b adhes inh)
O=C(NCc1cccnc1)c1ccccc1[N+](=O)[O-]	none (no result: PTK2B oligo ant, FAK inh)
O=C(Nc1nc(-c2ccc(S(=O)(=O)N3CCCC3)cc2)cs1)c1cccs1	PTK2B oligo ant -3.2
